{"source": "PubChem BioAssay (EPA / NIEHS)", "note": "The source made the active and inactive calls. How the source made its calls: active means hit-call score of the fitted dose curve at least 0.9, where 1 is the maximum; inactive means score below 0.9.", "data": [{"assay": "CCTE_Shafer_MEA_dev_burst_duration_mean: CCTE's Neural Network Formation Assay for Mean Burst Duration, Shafer Lab (AID 2284045);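 on AC50: curve fitted for loss meaning shorter burst duration than DMSO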", "procedure": "CCTE_Shafer_MEA_dev assay is conducted using Axion Biosystems 48 well microelectrode array (MEA) plates and Maestro recording system. Each well of the MEA plate contains a grid of 16 microelectrodes embedded in the culture surface. Electrically active cells, such as neurons, can be cultured over the electrodes, and electrical activity in these cells can be recorded extracellularly. The spontaneous firing of neurons is captured from each electrode on a microsecond timescale providing both temporally and spatially precise data. […] The CCTE_Shafer_MEA_dev assay uses primary cultures of rat cortical neurons. Recordings are made on days post-plating 5, 7, 9 and 12. As these cultures mature over time, neural networks develop functional activity and form cohesive networks in which electrical activity can be highly coordinated. CCTE_Shafer_MEA_dev_burst_duration_mean is 1 of 19 assay components of the CCTE_Shafer_MEA_dev assay. It measures the average time interval from the first spike (action potential firing) to the last spike in a singe-electrode burst (temporally-clustered group of spikes) during a recording in a microelectrode array (MEA) using Axion Biosystems Maestro 768 channel amplifier with the AxIS adaptive spike detector. The mean burst duration is averaged across the actively bursting electrodes to report a well-mean value. To collapse across multiple recordings made on days post-plating 5, 7, 9 and 12, the trapezoidal area-under-the-curve of the component is calculated.Data from the assay component CCTE_Shafer_MEA_dev_burst_duration_mean was analyzed into 1 assay endpoint. This assay endpoint, CCTE_Shafer_MEA_dev_burst_duration_mean, was analyzed in the negative analysis fitting direction relative to DMSO as the negative control and baseline of activity. Using a type of functional reporter, gain or loss-of-signal activity can be used to understand electrical activity.\nOn the day prior to culture, each well was coated thoroughly with 150 uL of 0.05% polyethyleneimine (PEI, Sigma Cat P3143) in 50 mM HEPES (Sigma Cat H7523) at a pH of 8. The plate was incubated at 37C for one hour. PEI was rinsed out with 500 uL of sterile water three times. Plates were stored at 4C until the day of culture. This culture was plated at a seeding density of 1.5 x 10^5 cells/well on a 48-well MEA plate, prepared as described above. Cells were administered via a 25 uL media/laminin ([…]; Sigma Cat L2020-1MG) drop directly onto the microelectrode array, as adding the cells with the laminin results in better attachment than pre-coating with laminin. After 2 hours, an additional 475 uL of cortical media was added and the cells returned to the incubator. Exposure starts at day 0 of plating and is continued over twelve days of network development until the experiment is terminated. Cells are fed with fresh medium on DIV 5 and 9, following the recordings on those days. The entire volume of media in the well is exchanged and any vehicle or compound treatment is renewed. Complete details are found in OP-NHEERL/ISTD/SBB/TJS/2015-03-r0 (available on request, email shafer.tim@epa.gov). Measurement of the electrical activity is non-invasive, and recordings can be made from the same plate over multiple different days of the culture. In cortical neurons, this allows for the measurement of extracellular action potentials over the period during which networks form in the MEA plate.", "values": [{"smiles": "CC(C)(C)c1ccccc1OP(=O)(Oc1ccccc1)Oc1ccccc1", "outcome": "inactive"}, {"smiles": "CCOP(=S)(OCC)SCSCC", "outcome": "inactive"}, {"smiles": "CCOc1ccc(C(C)(C)COCc2cccc(Oc3ccccc3)c2)cc1", "outcome": "inactive"}, {"smiles": "O=C(O)C(F)(F)OC(F)(F)C(F)(F)OC(F)(F)C(=O)O", "outcome": "inactive"}, {"smiles": "O=C(O)C(F)(F)C(F)(F)C(=O)O", "outcome": "inactive"}, {"smiles": "O=C(O)C=CC(F)(C(F)(F)F)C(F)(F)F", "outcome": "inactive"}, {"smiles": "O=P1(N(CCCl)CCCl)NCCCO1", "note": "(centres undefined)", "outcome": "inactive"}, {"smiles": "C=CC(=O)OCC(F)(F)C(F)F", "AC50": "8.76 µM (active)"}, {"smiles": "O=S(=O)(c1ccc(O)cc1)c1ccc(O)cc1", "outcome": "inactive"}, {"smiles": "OCC(F)(F)OC(F)(F)C(F)(F)OC(F)(F)C(F)(F)OC(F)(F)CO", "outcome": "inactive"}, {"smiles": "c1ccc(OP(Oc2ccccc2)Oc2ccccc2)cc1", "outcome": "inactive"}, {"smiles": "ClC1=C(Cl)C2(Cl)C3C(Cl)C(Cl)CC3C1(Cl)C2(Cl)Cl", "note": "(centres undefined)", "outcome": "inactive"}, {"smiles": "O=C(O)C(F)(OC(F)(F)C(F)(F)C(F)(F)F)C(F)(F)F", "note": "(centres undefined)", "outcome": "inactive"}, {"smiles": "O=C(O)C(F)(F)OC(F)(F)C(F)(F)OC(F)(F)F", "outcome": "inactive"}, {"smiles": "O=P(Oc1ccccc1)(Oc1ccccc1)Oc1ccccc1", "outcome": "inactive"}, {"smiles": "OCC(F)(F)OC(F)(F)C(F)(F)OC(F)(F)C(F)(F)OC(F)(F)F", "outcome": "inactive"}, {"smiles": "c1cc2c3c(cccc3c1)CC2", "outcome": "inactive"}, {"smiles": "CCCCC(CC)COC(=O)c1c(Br)c(Br)c(Br)c(Br)c1C(=O)OCC(CC)CCCC", "note": "(centres undefined)", "outcome": "inactive"}, {"smiles": "OCC(F)(F)OC(F)(F)C(F)(F)OC(F)(F)CO", "outcome": "inactive"}, {"smiles": "CCC1(c2ccccc2)C(=O)N=C(O)NC1=O", "note": "(centres undefined)", "outcome": "inactive"}, {"smiles": "CC(O)C(F)(F)C(F)(F)F", "note": "(centres undefined)", "outcome": "inactive"}, {"smiles": "CO/N=C(/C(=O)OC)c1ccccc1COc1ccccc1C", "AC50": "0.863 µM (active)"}, {"smiles": "O=C(O)C1C(C(=O)O)C2(Cl)C(Cl)=C(Cl)C1(Cl)C2(Cl)Cl", "note": "(centres undefined)", "outcome": "inactive"}, {"smiles": "CCCCC(CC)COP(=O)(Oc1ccccc1)Oc1ccccc1", "note": "(centres undefined)", "outcome": "inactive"}]}]}
